Laboratory results reported in PubChem BioAssay AID2289 (National Center for Advancing Translational Sciences (NCATS), 2010).
Out of some 340,000 compounds screened, about 3,300 (0.97%) were called active. Not shown: some 9% with an inconclusive outcome. Calls follow the shape of the dose curve; as a rule, active = well fitted inhibition curve with a large enough effect; inconclusive = small, poorly fitted or top-dose-only effect, or effect the other way; inactive = flat fitted curve, though single readings scatter. The list shows a part of the results.

Assay: qHTS Assay for Modulators of miRNAs and/or Inhibitors of miR-21; also: nearly all actives have a fitted effect of over 55% in size
Conditions: HeLa miR-21-FLuc reporter, luciferase luminescence, 48 h; actives lower the signal
Summary of the method: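 HeLa cells stably expressing CMV-driven firefly luciferase with a downstream miR-21 binding sequence, endogenously expressing miR-21, were treated with titrations (up to about 40uM final) for 48 hours at 37 degree Celsius. Luciferase luminescence was read after lysis.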
Potency is read from the fitted curve at half-maximal effect.

Potency, active:
Cc1cc(=O)oc2cc(NC(=O)c3ccccc3Cl)ccc12 3.69 µM, Cc1c(-c2ccc(Br)cc2)nc2ccccn12 1.47 µM, Cc1ccsc1C(=O)Nc1ccc(OCc2ccccc2)cc1 1.65 µM, Cc1cc(N2CCOCC2)nc(SCC(=O)c2ccccc2)n1 13.1 µM, C=CCn1c(C)cc(C(=O)COC(=O)c2ccc(N)c([N+](=O)[O-])c2)c1C 1.85 µM, COc1c(O)cc2oc(-c3ccc(O)c(O)c3)cc(=O)c2c1O 5.21 µM, N/C(=N\OC(=O)c1ccc2c(c1)OCO2)c1cccnc1 3.69 µM, Cc1c2ccccc2nc2c(F)c(NC(C)C)c(F)c(F)c12 16.5 µM, Cc1ccsc1C(=O)NCCc1c[nH]c2ccccc12 14.7 µM, CCCC(=O)Nc1cc2nn(-c3ccccc3)nc2cc1C 0.369 µM, O=C(CCCn1c(=O)c2cccn2c2ccccc21)Nc1cccc(Cl)c1 2.93 µM, CCc1ccc2oc(C(=O)Nc3nonc3CC)c(C)c2c1 2.93 µM, CC(=O)Nc1ccc(-c2nc3cc(Cl)ccc3o2)cc1 0.369 µM, COc1ccc(-c2nc(C#N)c(NCC3CCCO3)o2)cc1OC (stereo not drawn) 14.7 µM, CC(C)c1ccc(NC(=O)COc2ccc(F)cc2C(=O)c2cnn(-c3ccccc3)c2)cc1 2.93 µM, O=C(O)c1cnn(-c2nc(-c3ccc(Cl)c(Cl)c3)cs2)c1C(F)(F)F 5.21 µM, CCCCNC(=S)Nc1ccc(-c2nc3ccc(C)cc3s2)cc1 0.826 µM, COc1ccc(Oc2nnc(C)c3ccccc23)cc1 4.14 µM, Cc1ccc(Nc2nc(N)c([N+](=O)[O-])c(NCc3ccco3)n2)cc1 18.5 µM, c1cnc(SCCOc2cccc3ccccc23)nc1 3.29 µM, CC1CCCN(C(=O)c2cc3c(=O)n4ccccc4nc3s2)C1 (stereo not drawn) 14.7 µM, Cc1nc2ccccc2nc(C)c1=NOCc1ccc(C#N)cc1 11.7 µM, CC(C)CN1CCc2nc(Nc3ccc(F)cc3F)ncc2C1 7.36 µM, COc1ccc(NC(=O)CSc2nc(SC)ns2)cc1 6.56 µM, Cc1ccc(OCCn2cnc3c(N)ncnc32)cc1 16.5 µM, CCCCCCSc1nc(N)c2c3c(sc2n1)CCCC3C (stereo not drawn) 14.7 µM, Nc1nc2ccc(-c3nc4ccccc4o3)cc2s1 0.927 µM, CC(C)c1ccc(CNc2nc(-c3ccco3)nn2C(=O)c2ccc([N+](=O)[O-])cc2)cc1 2.07 µM, N/C(=N\OC(=O)c1ccc(Cl)cc1)c1cccnc1 2.61 µM, Cc1ccc(OCCSc2nc(N)cc(N)n2)cc1 4.65 µM, O=C(NNc1nc2cc3c(cc2s1)OCCO3)c1ccccc1 14.7 µM, Cc1ccc(Oc2ncnc3sccc23)cc1 14.7 µM, CC(OC(=O)CNC(=O)c1ccccc1F)C(=O)Nc1nc(-c2ccccc2)cs1 (stereo not drawn) 4.65 µM, c1ccc(Cc2nnc3sc(-c4ccc5c(c4)OCCO5)nn23)cc1 14.7 µM, N/C(=N\OC(=O)Cc1ccc(Cl)cc1)c1ccccn1 13.1 µM, COc1cc(C(C)=O)ccc1Oc1ncnc2c1cnn2-c1ccc(F)cc1 4.14 µM, COc1cc(SC)ccc1C(=O)NCC1CCCCC1 10.4 µM, CCCCNC(=O)c1cccc(NC(=O)c2nsc3ccccc23)c1 2.93 µM, Cn1c2ccccc2c(=O)c2ccc(-c3ccc4c(c3)OCO4)cc21 1.04 µM, COc1ccc(C(=O)/C=C/Nc2ccc(C)cn2)cc1OC 1.65 µM, Cc1nnc2n(c1=O)N=C(c1ccc(Cl)cc1)CS2 1.65 µM, O=C(NC1CCCC1)c1cc(-c2ccc(F)cc2)on1 1.85 µM, O=c1oc2cc(O)ccc2cc1-c1nnc(Nc2ccccc2F)s1 0.369 µM, CC1CCC/C(=C\Nc2ccc(C(=O)O)cc2)C1=O (stereo not drawn) 0.585 µM, COc1ccccc1C(=O)N=c1sc2c(C)ccc(OC)c2n1C 3.69 µM, CC(C)Nc1cc(C(C)(C)C)nc2c(-c3ccccc3)cnn12 6.56 µM, CC1(C)C=Cc2cc3ccc(=O)oc3cc2O1 13.1 µM, Cc1cc(C)c(C#N)c(SCC(=O)Nc2nonc2N)n1 14.7 µM, Cc1ccc(Cn2nc(C)cc2C(=O)Nc2ccccc2Cl)cc1 7.36 µM, COc1ccc(NC(=O)C2C3CC/C=C\CCC32)cc1 (stereo not drawn) 6.56 µM, Cc1ccc(C(=O)Cn2nnc3ccccc32)cc1C 1.31 µM, CN1CCN(c2ccc(NC(=O)c3sc4ccccc4c3Cl)cc2)CC1 1.17 µM, O=C(NC(=S)Nc1ccc2c(c1)OCCO2)c1cccc(Br)c1 3.69 µM, CC(=O)c1sc(N/N=C\c2ccc(C)cc2)nc1C 3.29 µM, Cc1cc(C)c2c(N)c(C(=O)NCC3CCCCC3)sc2n1 6.56 µM, COc1ccccc1-c1cc(C(=O)N2CCOCC2)no1 2.93 µM, COc1ccc(OCCN2C(=O)c3cccc(N)c3C2=O)cc1 14.7 µM, CN(Cc1ccsc1)C(=O)CCc1nnc(CCCc2ccccc2)o1 11.7 µM, O=C(Nc1cccc(F)c1)c1ccc(-c2ccccc2Cl)o1 2.93 µM, Cc1ccc(/C=N/NC(=O)c2cccs2)cc1[N+](=O)[O-] 4.14 µM, Cc1cc(Cl)c2oc(C(=O)N(C)Cc3ccon3)c(C)c2c1 4.65 µM, O=C(CSc1ccc(F)cc1)Nc1ccc(C2SCCS2)cc1 11.7 µM, COc1ccc(C(=O)OCc2csc(C)n2)c(O)c1 7.36 µM, COC(=O)c1c(-c2ccncc2)csc1NC(=O)c1ccoc1C 1.85 µM, CC(C)(C)NC(=O)NC(=O)COc1ccc(Br)cc1Br 0.585 µM, Cc1ccc(C2=N/C(=C\N3CCCCC3)C(=O)O2)cc1 1.65 µM, CCOC(=O)c1ccc2ncc(-c3ccccc3)nc2c1 1.85 µM, COC(=O)c1ccc(COc2ccc(C)c(C)c2)o1 14.7 µM, Cc1c(-c2nsc(NC(=O)c3cccs3)n2)nnn1-c1ccc(Cl)cc1 2.07 µM, CC(C)(C)c1ccc(/C=C/C(=O)N2CCOCC2)cc1 6.56 µM, Cc1cccc(NC(=O)c2cc(-c3cc(C)ccc3O)n[nH]2)c1 1.04 µM, Cc1nc2ccc(NC(=O)COc3ccccc3F)cc2s1 7.36 µM, CCOC(=O)C1=C(CSc2nc(-c3ccccc3)ccc2C#N)OC(N)=C(C#N)C1c1ccc(OC)cc1 (stereo not drawn) 11.7 µM, Cc1c(C(=O)OC2CCC(C)CC2)[nH]c2c1C(=O)CCC2 (stereo not drawn) 0.464 µM, NC1=NC(=O)/C(=C/c2cn(Cc3ccccc3)c3ccccc23)S1 9.27 µM, Cc1ccc2cc3cc(C(=O)N4CCCCCC4)oc3nc2c1 0.261 µM, O=C(O)c1cc(N/N=C/c2cccc3ccccc23)ccc1Cl 3.29 µM, Cc1ccc(O)c(-c2cc(-c3cccc(Br)c3)n[nH]2)c1 6.56 µM, COc1cc(/C=C/c2ccc(O)cc2)cc(OC)c1 2.93 µM, CCOC(=O)Nc1sc2c(c1C#N)CCC(C)C2 (stereo not drawn) 5.21 µM, O=C(Nc1nnc(SCc2c(Cl)cccc2Cl)s1)C1CCCO1 (stereo not drawn) 18.5 µM, O=C(Nc1cc2c(cc1Cl)OCCO2)c1ccco1 6.56 µM, O=C(Nc1cccc2ccccc12)c1onc2c1CCCC2 5.85 µM, Brc1ccc(-c2cn3cc(Cc4ccccc4)sc3n2)cc1 0.329 µM, COc1ccc(-n2ncc3c(NCCCn4ccnc4)ncnc32)cc1 10.4 µM, CCCNC(=O)/C=C/c1ccc(C(C)C)cc1 16.5 µM, Cn1c(C(=O)NC2CCCCC2)cc2sccc21 6.56 µM, Cc1cc(C(=O)O/N=C(\N)c2ccncc2)ccc1[N+](=O)[O-] 2.33 µM, Cc1c(-c2ccccc2)[nH]n2c(=O)c3c(nc12)CCCC3 2.93 µM, N/C(=N\OC(=O)COc1ccccc1)c1ccccn1 5.21 µM, O=C(N/N=C/C=C/c1ccccc1)c1cccs1 7.36 µM, CCn1c(SCc2nc3ccccc3s2)nnc1-c1ccccc1 16.5 µM, N/C(=N\OC(=O)C12CC3CC(CC(C3)C1)C2)c1ccccn1 5.21 µM, Clc1ccc(-n2ncc3c(N4CCCC4)ncnc32)cc1 0.0656 µM, CC(NC(=O)c1cc(COc2ccccc2)on1)c1nccs1 (stereo not drawn) 2.07 µM, CN(C(=O)c1ccco1)c1nc(-c2ccccc2)cs1 1.85 µM, COCCN(CCOC)S(=O)(=O)c1ccc(C(=O)Nc2sc3c(c2C(N)=O)CCCCC3)cc1 5.21 µM, Cc1cccc(CCNC(=O)c2ccc3c(c2)nc2n3CCOC2)c1 3.29 µM, COc1cc(/C=C2\Oc3cc(O)ccc3C2=O)ccc1O 5.21 µM, Cc1cc(N2CCOCC2)n2ncc(-c3ccccc3Cl)c2n1 1.65 µM, COc1cc2ccccc2cc1C(=O)Nc1ccc(C)cn1 0.656 µM, N/C(Cc1cccs1)=N\OC(=O)COc1ccccc1Cl 14.7 µM, CC(C)(C)Nc1nc(-c2ccc3c(c2)CCN3C(=O)C2CC2)cs1 1.47 µM
